High-throughput results deposited in PubChem BioAssay by National Center for Advancing Translational Sciences (NCATS).
Compounds with a hit are over-represented: about 17% of the library has one in this group of screens.
DT40 TDP1 no CPT = qHTS for Inhibitors of human tyrosyl-DNA phosphodiesterase 1 (TDP1): qHTS in cells in absence of CPT. DT40 Tdp1-/- hTDP1 cells, no CPT, ATP luminescence, 48 h. Potency, µM (doses to about 46.2 µM), without a hit: at the top dose activity change, negative = growth inhibition, actives largely listed as inhibitors. hit rate 15% among 420,000; further: on the % scale 0 is the no-effect control and ±100 the full control effect; nearly all actives have a fitted effect of over 55% in size
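Growth of hTDP1-complemented DT40 Tdp1-knockout cells is measured by ATP luminescence after at least 48 hr compound exposure at 37 °C, with DMSO substituting for the 20 nM CPT used in the parallel screen.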
ClpP mod = qHTS Assay for Activators of ClpP | purified B. subtilis ClpP, FRET peptide cleavage, 20 min | Potency, µM (highest dose often 57.5 µM), for the others: top-dose activity change, negative = active | hit rate 1.9% among 340,000; active means well fitted falling curve with a large enough effect; inconclusive means small, poorly fitted or top-dose-only effect; inactive means no such curve, though single readings can be large or run the other way; further: the source files actives as falling curves though it sought activators and does not explain the sign; nearly all actives have a fitted effect of over 65% in size
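Purified B. subtilis ClpP, 10 microg/mL final in Tris/HCl pH8 with KCl, BSA, glycerol and Tween-20, cleaved an Abz/nitrotyrosine-quenched decapeptide. Fluorescence (ex 320, em 430) was read at 0 and 20 min at room temperature. Delta was normalized to 5.8 microM ADEP and DMSO/no-enzyme controls.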
TDP1 cell CPT = growth inhibition of DT40 Tdp1-/-;hTDP1 cells with camptothecin (screen for TDP1 inhibitors); chicken DT40 Tdp1-/-;hTDP1 cells + 20 nM CPT, ATP luminescence, 48 h; Potency, µM (series often up to 46.2 µM), inactives show at the top dose activity change, negative = growth inhibition, hits mostly inhibitors; hit rate 12% among 420,000; further: on the % scale 0 is the no-effect control and ±100 the full control effect; nearly all actives have a fitted effect of over 55% in size
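Cell growth measured by CellTiter-Glo luminescence after a minimum 48 h, 37 C compound exposure with 20 nM CPT in Tdp1-knockout DT40 cells stably expressing hTDP1, seeded 400/well; qHTS titration format.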
TDP1 block = TDP1 (human) enzyme inhibition. recombinant TDP1, AlphaScreen DNA substrate cleavage. Potency, µM (highest dose often 130 µM), inactives show top-dose activity change, negative = inhibition, hits mostly inhibitors. Q9NUW8. hit rate 0.28% among 350,000; further: on the % scale 0 is the no-effect control and ±100 the full control effect; nearly all actives have a fitted effect of over 40% in size
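Recombinant E. coli-expressed Tdp1 (1 nM) preincubated with compound 15 min at RT, then 5'-biotin/3'-phosphotyrosine-FITC DNA substrate (15 nM) added for 5 min. AlphaScreen beads (10 ug/ml) added, 10 min RT; tyrosine-FITC cleavage read as signal loss.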
Starred values were filed as active, the others as inactive; ? = inconclusive; nt = no result shown. Unless noted, the call rests on the fitted dose curve; in most records, active means well fitted curve in the direction sought with a large enough effect; inconclusive means small, poorly fitted or top-dose-only effect, or another doubt; inactive means no such curve, though single readings can be large; an effect the other way counts as inactive or inconclusive. Potency means the concentration at half of the fitted maximal effect.

SMILES	DT40 TDP1 no CPT	ClpP mod	TDP1 cell CPT	TDP1 block
CN(c1ccccc1C(=O)Nc1ccc(CC#N)cc1)S(=O)(=O)c1ccccc1	-7%	13%	12%	nt
c1ccc(COc2ccc(-c3cc4nc(NCCOc5ccccc5)ccn4n3)cc2)cc1	?	4%	23µM*	nt
COc1cc(CNCCc2ccccc2)cc(Cl)c1OCc1ccccc1	?	nt	?	3%
Cc1ccc(S(=O)(=O)Nc2cccc(C(=O)NCC(c3ccco3)N3CCCCC3)c2)cc1F (stereo not given)	21µM*	-2%	?	0%
COc1ccc(NC(=O)C(Sc2nnc3ccccn23)c2ccccc2)cc1Cl (stereo not given)	-29%	-2%	?	4%
CCCCCCC[C@@H](C/C=C/CCC(=O)N(C)C/C(=C/Cl)C/C(=C\C(=O)N1CC(OC)=CC1=O)OC)OC	1.8µM*	0%	2.3µM*	-13%
C=CCc1cc(C=Nc2ccc(N3CCOCC3)cc2)cc(OCC)c1O	16µM*	nt	-28%	nt
Cc1cc(C)c(S(=O)(=O)Nc2ccc(-c3ccc(N4CCCCC4)nn3)cc2)cc1C	18µM*	-5%	8.2µM*	8%
CCN(C[C@H]1N[C@@](CC)(C(=O)OC)[C@H]2C(=O)N(Cc3ccccc3)C(=O)[C@@H]12)C(=O)c1ccccc1	?	-3%	?	2%
CCOc1ccc(CCNC(=O)c2cc(Nc3ccc(C)cc3C)nc3ccccc23)cc1OCC	8.2µM*	12%	8.2µM*	5%
Cc1cc(CNC[C@H]2O[C@@H](n3cnc4c(N)ncnc43)[C@H](O)[C@@H]2O)no1	-26%	1%	-28%	nt
CCc1ccc(-n2c(SCC(=O)Nc3ccc(C(=O)O)cc3)nnc2-c2ccncc2)cc1	21%	-4%	3%	0%
O=C(Nc1nc2ccccc2n1CCN1CCOCC1)c1cn(-c2ccccc2)nc1-c1ccccc1	18µM*	-27%	18µM*	12%
CCOC(=O)C1=CCC(c2ccccc2)N(S(=O)(=O)c2ccccc2)C1 (stereo not given)	18µM*	1%	23µM*	nt
O=C(/C=C/Sc1ccccc1)c1ccc(Cl)cc1	16µM*	2%	?	3%
COC(=O)c1ccccc1NC(=O)c1noc2c1CSc1ccccc1-2	19%	-3%	27%	-11%
COC(=O)c1ccccc1NC(=O)CN(C)S(=O)(=O)c1ccc(OC)cc1	?	-14%	?	4%
CCCCCCCCCCCC	nt	nt	nt	12%
Cc1ccc(CNC(=O)CN(c2cc(C)cc(C)c2)S(=O)(=O)c2c(C)noc2C)cc1	?	2%	-28%	-2%
CCOCCCNC(=O)C1CCN(c2nn3cc(-c4ccc(F)cc4)nc3s2)CC1	15µM*	1%	21µM*	0%
O=C(NC1CCCCC1)c1ccc(CSc2nc3ccncc3n2Cc2cccc(F)c2)cc1	18µM*	-7%	?	4%
COc1ccc(N2CCN(C(c3ccccc3)c3nnnn3Cc3ccccc3)CC2)cc1 (stereo not given)	16µM*	-7%	?	nt
CN(C)CCCN(C(=O)c1ccc(C(=O)c2ccccc2)cc1)c1nc2cc3c(cc2s1)OCCO3	-20%	1%	-30%	9%
O=C(/C(=C/c1ccc(Cl)cc1)c1nc2ccccc2[nH]1)c1ccccc1	7.3µM*	-14%	13µM*	6%
Cc1[nH]nc(N=CC2=C(O)CC(C)(C)CC2=O)c1-c1ccccc1	16µM*	-9%	?	1%
SMILES	DT40 TDP1 no CPT	ClpP mod	TDP1 cell CPT	TDP1 block
COc1ccc(-n2nc(C(=O)NCC(=O)N3CCN(c4ccc(F)cc4)CC3)c3ccccc3c2=O)c(OC)c1	?	-2%	21µM*	-6%
Cc1ccc(S(=O)(=O)N2CCOCC2)cc1NC(=O)CNCC1CCCCC1	?	0%	?	0%
C[C@H](NC(=O)C1CCN(C(=O)[C@H](Cc2ccccc2)NC(=O)OC(C)(C)C)CC1)C(=O)O	1%	nt	10%	nt
N#Cc1ccc(CSC2=NCCN2)cc1	23µM*	nt	21µM*	5%
COc1ccc(N2C3=C(CC4=C2CC(C)(C)CC4=O)C(=O)CC(C)(C)C3)cc1	3.3µM*	-14%	4.6µM*	3%
O=C(NCCOc1ccccc1)C1CCC(=O)N(CCc2ccc(Cl)cc2)C1 (stereo not given)	?	2%	?	6%
CC1CCN(S(=O)(=O)c2ccc3c(c2)c(=O)c(C(=O)N2CCN(c4cccc(Cl)c4)CC2)cn3C)CC1	-20%	-1%	?	-7%
Cc1ccccc1C(=O)NNC(=O)C1CC(=O)N(c2ccc3c(c2)OCCO3)C1 (stereo not given)	-8%	1%	-29%	1%
COc1ccc(Nc2c3c(nc4ccccc24)CCCC3)cc1OC	?	nt	?	9%
CC(C)CN(CCNC(=O)c1cc(=O)[nH]c2ccc(S(=O)(=O)N3CCCCCC3)cc12)CC(C)C	-6%	-2%	-23%	3%
Cc1cc(C)c(NC(=O)Cn2c(=O)n(CC3CCCO3)c(=O)c3ccccc32)c(C)c1 (stereo not given)	2%	-10%	12%	1%
N=c1n(CC(=O)c2ccc(Br)cc2)c2ccccc2n1Cc1ccccc1	6.5µM*	-1%	5.2µM*	-4%
O=C(CC12CC3CC(CC(C3)C1)C2)N/N=C/c1ccc([N+](=O)[O-])o1	23µM*	1%	9.2µM*	-1%
CCOC(=O)C1=CC[C@@H](c2ccccc2)N(S(=O)(=O)c2ccc(C)cc2)[C@H]1C=C(C)C	12µM*	0%	16µM*	nt
CCN1C(C(=O)c2ccccc2)=C(OC(=O)c2ccc(Cl)cc2)c2ccccc2S1(=O)=O	23µM*	0%	?	7%
COc1cc(Cl)c(NC(=O)c2cc3ccccn3n2)c(OC)c1	21µM*	102%	16µM*	3%
Cc1ccc(-n2nc3c(=O)n(CCCC(=O)NCc4ccccc4C)nc(C)c3c2C)cc1	21µM*	-3%	21µM*	0%
COc1ccc(S(=O)(=O)c2cn(C)c3cc(N4CCCC4)c(F)cc3c2=O)cc1	23µM*	?	?	2%
FC(F)Sc1ccc(NC2=NCCCCC2)cc1	-22%	1%	2%	nt
O=S(=O)(c1ccc(Nc2ccc(-c3ccc4c(c3)OCCO4)nn2)cc1)N1CCCC1	?	-9%	?	6%
CCCCN(C)CCCNC(=O)CN1N=C(c2ccc(Cl)cc2)CCC1=O	-29%	2%	-14%	nt
C=CCNC(=O)COC(=O)COc1ccc(Cl)cc1	2%	nt	7%	-5%
CC(C)(C)N(Cc1ccccc1)C(=O)CSc1nnc(CNc2ccc(F)cc2)o1	?	2%	11µM*	3%
O=C(NCc1ccncc1)C1Cc2c(-c3ccc(Cl)cc3)ccnc2O1 (stereo not given)	?	-6%	?	nt
